Measurements taken from PubChem BioAssay AID1159580 (chemical genetic matrix, 2015).
The whole screen tested about 5,500 compounds, of which about 2,000 (36%) were called active. Inconclusive results (about 18%) are left out. No stated cut-off is given here; in the data, active means normalized growth mostly below about 0.91 (no sharp cut-off); inconclusive means no clear call, values can overlap the other calls; inactive means mostly above about 0.92. This is one part of the list.

Experiment: chemical genetic growth profiling, strain panel (AID 1159580);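 further: tested at 20 µM; growth read once vehicle control cultures reached saturation at 30 °C; 1 = growth at the plate median or of vehicle wells; lower values mean less growth of the strain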
Settings: growth OD

Measured: normalized growth

COc1cc(CNC(=O)CCCC/C=C/C(C)C)ccc1O
inactive: S. cerevisiae deletion strains, locus YJR043C, strain POL32, active compounds read low 1 | S. cerevisiae deletion strains, locus YJR066W, strain TOR1, active compounds read low 0.95 | S. cerevisiae deletion strains, locus YKL009W, strain mrt4, active compounds read low 0.926 | S. cerevisiae deletion strains, locus YKL068W, active compounds read low 1.01 | S. cerevisiae deletion strains, locus YKL085W, strain MDH1 (second series), active compounds read low 1 | S. cerevisiae deletion strains, locus YKL085W, strain MDH1, active compounds read low 1 | S. cerevisiae deletion strains, locus YKL160W, strain elf1, active compounds read low 0.97 | S. cerevisiae deletion strains, locus YKL190W, strain CNB1, active compounds read low 0.998 | S. cerevisiae deletion strains, locus YKR001C, strain vps1, active compounds read low 0.997 | S. cerevisiae deletion strains, locus YKR026C, strain gcn3, active compounds read low 0.97 | S. cerevisiae deletion strains, locus YKR091W, strain srl3, active compounds read low 0.981 | S. cerevisiae deletion strains, locus YLL001W, strain dnm1, active compounds read low 0.955 | S. cerevisiae deletion strains, locus YLL026W, active compounds read low 0.987 | S. cerevisiae deletion strains, locus YLL041C, strain sdh2, active compounds read low 0.987 | S. cerevisiae deletion strains, locus YLR027C, strain aat2, active compounds read low 0.975 | S. cerevisiae deletion strains, locus YLR039C, strain RIC1, active compounds read low 1.07 | S. cerevisiae deletion strains, locus YLR058C, strain SHM2, active compounds read low 1.02 | S. cerevisiae deletion strains, locus YLR102C, strain apc9, active compounds read low 0.986 | S. cerevisiae deletion strains, locus YLR113W, strain HOG1, active compounds read low 1.02 | S. cerevisiae deletion strains, locus YLR221C, strain rsa3, active compounds read low 0.978 | S. cerevisiae deletion strains, locus YLR258W, strain gsy2, active compounds read low 0.986 | S. cerevisiae deletion strains, locus YLR262C, strain YPT6 (second series), active compounds read low 0.966 | S. cerevisiae deletion strains, locus YLR262C, strain YPT6, active compounds read low 1.11 | S. cerevisiae deletion strains, locus YLR268W, strain sec22, active compounds read low 0.967 | S. cerevisiae deletion strains, locus YLR320W, strain mms22, active compounds read low 0.995 | S. cerevisiae deletion strains, locus YLR330W, strain CHS5, active compounds read low 1.02 | S. cerevisiae deletion strains, locus YLR342W, strain FKS1 (second series), active compounds read low 1.02 | S. cerevisiae deletion strains, locus YLR342W, strain FKS1, active compounds read low 0.978 | S. cerevisiae deletion strains, locus YLR357W, strain rsc2, active compounds read low 1.03 | S. cerevisiae deletion strains, locus YLR370C, strain arc18, active compounds read low 0.977 | S. cerevisiae deletion strains, locus YLR371W, strain rom2, active compounds read low 1.01 | S. cerevisiae deletion strains, locus YLR384C, strain iki3, active compounds read low 0.975 | S. cerevisiae deletion strains, locus YLR418C, strain cdc73, active compounds read low 1 | S. cerevisiae deletion strains, locus YML016C, strain PPZ1, active compounds read low 0.998 | S. cerevisiae deletion strains, locus YML032C, strain rad52, active compounds read low 0.988 | S. cerevisiae deletion strains, locus YML120C, strain ndi1, active compounds read low 0.984 | S. cerevisiae deletion strains, locus YML124C, strain tub3, active compounds read low 0.986 | S. cerevisiae deletion strains, locus YMR058W, strain fet3, active compounds read low 1 | S. cerevisiae deletion strains, locus YMR078C, strain ctf18, active compounds read low 1 | S. cerevisiae deletion strains, locus YMR125W, strain sto1, active compounds read low 1 | S. cerevisiae deletion strains, locus YMR129W, active compounds read low 0.974 | S. cerevisiae deletion strains, locus YMR205C, strain PFK2, active compounds read low 0.975 | S. cerevisiae deletion strains, locus YMR223W, strain ubp8, active compounds read low 1 | S. cerevisiae deletion strains, locus YMR231W, strain pep5, active compounds read low 1 | S. cerevisiae deletion strains, locus YMR307W, strain GAS1, active compounds read low 1.04 | S. cerevisiae deletion strains, locus YNL067W, strain RPL9B, active compounds read low 1 | S. cerevisiae deletion strains, locus YNL071W, strain lat1, active compounds read low 0.979 | S. cerevisiae deletion strains, locus YNL183C, strain NPR1, active compounds read low 0.96 | S. cerevisiae deletion strains, locus YNL209W, strain ssb2, active compounds read low 1 | S. cerevisiae deletion strains, locus YNL233W, strain BNI4, active compounds read low 0.995 | S. cerevisiae deletion strains, locus YNL248C, strain rpa49, active compounds read low 0.926 | S. cerevisiae deletion strains, locus YNL250W, strain rad50, active compounds read low 1.01 | S. cerevisiae deletion strains, locus YNL271C, strain bni1, active compounds read low 0.984 | S. cerevisiae deletion strains, locus YNL298W, strain CLA4, active compounds read low 0.992 | S. cerevisiae deletion strains, locus YNL307C, strain MCK1, active compounds read low 0.988 | S. cerevisiae deletion strains, locus YNL322C, strain KRE1 (second series), active compounds read low 0.98 | S. cerevisiae deletion strains, locus YNL322C, strain KRE1, active compounds read low 1.01 | S. cerevisiae deletion strains, locus YNR049C, strain mso1, active compounds read low 0.985 | S. cerevisiae deletion strains, locus YNR052C, strain pop2, active compounds read low 0.985 | S. cerevisiae deletion strains, locus YOL012C, strain htz1 1.39 | S. cerevisiae deletion strains, locus YOL147C, strain pex11, active compounds read low 0.973 | S. cerevisiae deletion strains, locus YOR001W, strain rrp6, active compounds read low 0.956 | S. cerevisiae deletion strains, locus YOR061W, strain CKA2, active compounds read low 1.02 | S. cerevisiae deletion strains, locus YOR069W, strain VPS5, active compounds read low 1.01 | S. cerevisiae deletion strains, locus YOR070C, strain gyp1, active compounds read low 0.99 | S. cerevisiae deletion strains, locus YOR080W, strain dia2, active compounds read low 0.979 | S. cerevisiae deletion strains, locus YOR083W, strain WHI5, active compounds read low 0.962 | S. cerevisiae deletion strains, locus YOR106W, strain vam3, active compounds read low 0.967 | S. cerevisiae deletion strains, locus YOR136W, strain idh2, active compounds read low 0.988 | S. cerevisiae deletion strains, locus YOR144C, strain elg1, active compounds read low 0.996 | S. cerevisiae deletion strains, locus YOR184W, strain ser1, active compounds read low 0.995 | S. cerevisiae deletion strains, locus YOR231W, strain MKK1, active compounds read low 1.02 | S. cerevisiae deletion strains, locus YOR265W, strain rbl2, active compounds read low 0.982 | S. cerevisiae deletion strains, locus YOR270C, strain vph1, active compounds read low 1 | S. cerevisiae deletion strains, locus YOR290C, strain snf2, active compounds read low 1 | S. cerevisiae deletion strains, locus YOR316C, strain cot1, active compounds read low 0.987 | S. cerevisiae deletion strains, locus YPL051W, strain arl3, active compounds read low 0.97 | S. cerevisiae deletion strains, locus YPL078C, strain atp4, active compounds read low 0.974 | S. cerevisiae deletion strains, locus YPL106C, strain sse1, active compounds read low 0.995 | S. cerevisiae deletion strains, locus YPL240C, strain hsp82, active compounds read low 0.991 | S. cerevisiae deletion strains, locus YPL256C, strain CLN2, active compounds read low 0.986 | S. cerevisiae deletion strains, locus YPR119W, strain clb2, active compounds read low 0.994 | S. cerevisiae deletion strains, locus YPR141C, strain kar3, active compounds read low 0.996 | S. cerevisiae deletion strains, locus YPR163C, strain tif3, active compounds read low 0.981 | S. cerevisiae deletion strains, locus YPR167C, strain met16, active compounds read low 1.01 | S. cerevisiae deletion strains, strain wtn01, active compounds read low 0.963 | S. cerevisiae strains, strain wild type, active compounds read low 1
